Data taken from PubChem BioAssay AID504333 (National Center for Advancing Translational Sciences (NCATS), 2011).
Hit rate of the full screen: of about 360,000 compounds, about 16,000 (4.4%) were called active. Not shown: some 9% with an inconclusive outcome. Calls follow the shape of the dose curve; as a rule, active = well fitted inhibition curve with a large enough effect; inconclusive = small, poorly fitted or top-dose-only effect; inactive = no such curve, though single readings can be large or run the other way. The list comes from a sample in which actives are over-represented; it also holds similar structures and randomly drawn compounds.

Biological target: Bromodomain adjacent to zinc finger domain protein 2B (Homo sapiens) (UniProt Q9UIF8)
Experiment: qHTS Assay for Inhibitors of BAZ2B; also: nearly all actives have a fitted effect of over 60% in size
Conditions: AlphaScreen BAZ2B-H3K14Ac peptide displacement; series mostly up to 114 µM; activity change, negative = inhibition: at the top concentration
Description: BAZ2B (bromodomain adjacent to zinc finger domain, 2B) belongs to a family of ubiquitously expressed bromodomain containing proteins, which biological function has not yet been elucidated. […] The interaction of BAZ2B with ISWI mediated by the BAZ1 motif has recently been described. […] The protocol is based on the AlphaScreen (PerkinElmer) displacement assay developed by NCGC [5], but uses the peptide ligand Biot-H3K14Ac, a high affinity binding partner for BAZ2B, in an AlphaScreen format. Although AlphaScreen has significant advantages with its utility in a variety of epigenetic target assays, the primary screening data provided in this deposition should be used with caution due to the prevalence of screening artifacts. The top compound concentration tested was 110uM in this assay, which increases number of actives and potential artifacts. An AlphaScreen counterscreen is highly recommended to be run against any putative actives to eliminate non-specific artifacts. Alternatively, one can use other AlphaScreen assays in PubChem to filter out promiscuous hits. Eberharter, A. et al. ACF1 improves the effectiveness of nucleosome mobilization by ISWI through PHD-histone contacts. The EMBO journal 23, 4029-4039. 2004. PMID: 15457208 [2] Jones, M.H. et al. A novel family of bromodomain genes. Genomics 63, 40-45. 2000. PMID: 10662543 [3] Yasgar, et al. Compound Management for Quantitative High-Throughput Screening. JALA. 2008 Apr;13(2):79-89. PMID: 18496600 [4] Inglese, et al. Quantitative high-throughput screening: a titration-based approach that efficiently identifies biological activities in large chemical libraries. Proc Natl Acad Sci. 1;103(31):11473-8. 2006. PMID: 16864780 [5] Quinn et al. A chemiluminescence-based method for identification of histone lysine methyltransferase inhibitors. Mol Biosyst 6(5): 782-8. 2010. PMID: 20567762 [6] Baell,Holloway. New substructure filters for removal of pan assay interference compounds (PAINS) from screening libraries and for their exclusion in bioassays. J Med Chem. 53(7):2719-40. 2010. PMID: 20131845 NIH Molecular Libraries Probe Production Network [MLPCN] NIH Chemical Genomics Center [NCGC] Structural Genomics Consortium (SGC) NIH Grant: 5U54 MH084681-02
To each well of a 1,536w plate, 2ul of BAZ2B protein (final 50nM) and 1ul biotinylated histone peptide acetylated at Lys14 [b-H3(5-23)K14Ac] (final 50nM) were added in 1x PBS buffer, pH 7.4, containing 0.01% Tween-20, using a nanoliter dispenser. Formation of a protein-peptide complex proceeded at room temperature for 30 min. A Kalypsys pin-tool was employed to transfer 23 nL of library compound solution in DMSO to each well. Following a 30 min incubation of the protein-peptide complex with compounds at room temperature, a mixture of 40 ug/mL each streptavidin-coated donor and nickel chelate acceptor AlphaScreen beads (final 10 ug/mL) were added in a 1ul dispense for a final volume of 4ul. A brief centrifugation followed (1000rpm, 1 min) and were then incubated protected from the light for 20 min at room temperature. Plates were read on an EnVision multilabel plate reader using the 1,536 plate HTS AlphaScreen aperture (excitation time 80 ms, measurement time 240 ms).
% is scaled to controls: 0 for no effect and ±100 for the full control effect; potency is read from the fitted curve at half-maximal effect.

Bromodomain adjacent to zinc finger domain protein 2B (Homo sapiens), sequence (Q9UIF8 whole entry, looked up, the tested form may be a part): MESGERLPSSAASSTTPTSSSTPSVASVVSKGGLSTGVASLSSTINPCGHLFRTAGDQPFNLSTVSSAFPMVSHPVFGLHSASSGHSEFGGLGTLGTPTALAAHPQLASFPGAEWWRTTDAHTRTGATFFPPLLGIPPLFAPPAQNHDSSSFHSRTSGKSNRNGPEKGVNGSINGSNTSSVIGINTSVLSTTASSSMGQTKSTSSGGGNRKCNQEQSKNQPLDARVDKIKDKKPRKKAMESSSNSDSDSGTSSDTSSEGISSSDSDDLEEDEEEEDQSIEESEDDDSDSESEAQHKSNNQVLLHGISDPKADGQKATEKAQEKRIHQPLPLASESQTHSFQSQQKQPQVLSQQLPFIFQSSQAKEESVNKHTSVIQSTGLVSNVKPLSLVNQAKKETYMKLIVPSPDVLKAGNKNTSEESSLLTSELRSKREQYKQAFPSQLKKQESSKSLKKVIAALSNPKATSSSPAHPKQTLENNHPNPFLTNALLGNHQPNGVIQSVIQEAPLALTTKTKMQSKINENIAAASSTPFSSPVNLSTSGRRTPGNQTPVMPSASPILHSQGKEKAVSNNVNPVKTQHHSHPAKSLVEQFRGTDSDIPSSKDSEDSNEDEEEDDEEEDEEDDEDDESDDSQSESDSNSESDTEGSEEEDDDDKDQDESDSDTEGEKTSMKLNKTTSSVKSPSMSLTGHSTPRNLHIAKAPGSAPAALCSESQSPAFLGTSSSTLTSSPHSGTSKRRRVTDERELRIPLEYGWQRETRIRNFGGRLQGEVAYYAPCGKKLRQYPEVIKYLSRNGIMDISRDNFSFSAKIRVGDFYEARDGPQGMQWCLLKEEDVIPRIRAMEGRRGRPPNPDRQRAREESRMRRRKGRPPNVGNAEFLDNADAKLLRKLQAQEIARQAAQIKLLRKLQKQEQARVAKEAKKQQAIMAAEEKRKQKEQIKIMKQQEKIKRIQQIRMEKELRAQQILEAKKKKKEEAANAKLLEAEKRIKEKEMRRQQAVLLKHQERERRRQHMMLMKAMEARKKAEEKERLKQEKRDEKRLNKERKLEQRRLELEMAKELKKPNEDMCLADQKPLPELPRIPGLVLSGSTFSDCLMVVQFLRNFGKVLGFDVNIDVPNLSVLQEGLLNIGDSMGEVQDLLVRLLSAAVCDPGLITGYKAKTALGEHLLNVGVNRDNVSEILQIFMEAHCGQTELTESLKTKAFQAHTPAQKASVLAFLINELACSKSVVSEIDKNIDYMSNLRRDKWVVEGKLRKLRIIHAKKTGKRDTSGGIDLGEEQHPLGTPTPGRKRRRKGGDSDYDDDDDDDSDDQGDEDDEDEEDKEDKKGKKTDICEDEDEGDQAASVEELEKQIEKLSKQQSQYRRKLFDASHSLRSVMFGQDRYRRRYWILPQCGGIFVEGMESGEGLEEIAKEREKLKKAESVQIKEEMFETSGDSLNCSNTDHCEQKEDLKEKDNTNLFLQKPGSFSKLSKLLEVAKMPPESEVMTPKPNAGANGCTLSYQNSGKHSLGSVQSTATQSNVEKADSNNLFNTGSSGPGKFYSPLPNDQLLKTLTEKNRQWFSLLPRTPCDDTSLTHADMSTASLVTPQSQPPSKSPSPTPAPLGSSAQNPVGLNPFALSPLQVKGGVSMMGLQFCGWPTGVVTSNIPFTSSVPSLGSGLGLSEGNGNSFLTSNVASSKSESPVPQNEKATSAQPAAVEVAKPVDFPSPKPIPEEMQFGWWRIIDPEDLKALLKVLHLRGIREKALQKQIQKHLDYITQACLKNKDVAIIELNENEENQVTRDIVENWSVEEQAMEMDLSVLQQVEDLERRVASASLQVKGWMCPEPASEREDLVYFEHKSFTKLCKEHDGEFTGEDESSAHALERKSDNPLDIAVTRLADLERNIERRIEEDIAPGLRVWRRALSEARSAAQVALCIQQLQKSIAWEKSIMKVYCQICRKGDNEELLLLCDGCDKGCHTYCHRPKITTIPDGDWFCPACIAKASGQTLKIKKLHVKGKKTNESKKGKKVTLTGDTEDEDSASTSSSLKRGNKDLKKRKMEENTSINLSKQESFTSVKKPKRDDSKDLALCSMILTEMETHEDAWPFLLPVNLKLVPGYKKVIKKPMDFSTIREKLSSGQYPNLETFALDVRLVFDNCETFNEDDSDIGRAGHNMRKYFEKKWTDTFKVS

SMILES	activity change, negative = inhibition	Potency
c1cncc(CNCCc2c[nH]c3ccccc23)c1	-22% (inactive)	–
Cc1ccc(-n2c(C)cc(/C=C3\C(=O)NC(=O)N(C)C3=O)c2C)cc1C	-28.5% (inactive)	–
COC(=O)C1=C(c2ccc(C(C)=O)cc2)C[C@@H]2CC[C@H]1N2C(=O)NCCNC(C)=O	3.05% (inactive)	–
CC[N+](C)(CC)CCC[n+]1c(-c2ccccc2)c2cc(N)ccc2c2ccc(N)cc21	–	44.7 µM (active)
C=CCN1C(=O)NC(=O)/C(=C/c2ccc(OCC(=O)Nc3ccc(C)cc3)cc2)C1=O	–	50.1 µM (active)
C=CCn1c(O)c(/C=N/N2CCOCC2)c(=O)[nH]c1=S	-10.9% (inactive)	–
c1ccc(CCNC2CCCCCC2)cc1	–	70.8 µM (active)
COc1ccc(N=Cc2c(O)n(C)c(=O)[nH]c2=O)cc1	0.618% (inactive)	–
COC(=O)C1=C(c2ccc(F)cc2OCc2ccccc2)C[C@@H]2CC[C@H]1N2C(=O)NCc1ccc(OC)c(OC)c1	-9.47% (inactive)	–
O=C(Cn1c(=O)n(CC2CS2)c2ccccc21)N1CCCCC1 (stereo not given)	8.82% (inactive)	–
O=c1[nH]c(=O)n(Cc2ccccc2)c(O)c1/C=N/Nc1c(F)c(F)c(F)c(F)c1F	-2.27% (inactive)	–
O=C(O)c1ccccc1NC(=O)C1C2CCC(O2)C1C(=O)O (stereo not given)	0.502% (inactive)	–
COc1cccc(N2C(=O)NC(=O)/C(=C\c3cn(C)c4ccccc34)C2=O)c1	-0.686% (inactive)	–
Cn1c(O)c(C(=Nc2ccc(F)cc2)c2ccccc2)c(=O)n(C)c1=O	-8.76% (inactive)	–
CCOc1cccc(=NC2CCCCC2)c2c(C)[nH]c(C)c12	19.2% (inactive)	–
O=C(OCC1O[C@@H](OC(=O)c2cc(O)c(O)c(O)c2)[C@@H](OC(=O)c2cc(O)c(O)c(O)c2)[C@@H](OC(=O)c2cc(O)c(O)c(O)c2)[C@@H]1OC(=O)c1cc(O)c(O)c(O)c1)c1cc(O)c(O)c(O)c1 (stereo not given in full)	–	0.708 µM (active)
O=C(Cc1ccccc1)N1CCN(C2CCCCCC2)CC1	–	50.1 µM (active)
O=c1c2ccccc2nc(/C=C/c2ccc(F)cc2)n1-c1ccccc1O	-12.3% (inactive)	–
C=CCN(CC=C)C(=O)Nc1ccc(OCC)cc1	-21.3% (inactive)	–
O=C(C1CCN(CC2CCCCC2)CC1)N1CCCC1	–	70.8 µM (active)
COc1ccc(C2N3CC(C)(C)CN23)cc1 (stereo not given)	-14.1% (inactive)	–
CCc1ccc(OCC(=O)N2CCN(CC(=O)Nc3ccccc3Cl)CC2)cc1	10.2% (inactive)	–
Cc1cc(C(=O)OCC(=O)Nc2c(F)cccc2F)c(C)n1C1CC1	10.6% (inactive)	–
COc1cc(Cn2c(N)c(C(=O)NCc3ccco3)c3nc4ccccc4nc32)cc(OC)c1OC	-13.2% (inactive)	–
Cc1ccccc1N1C(=O)NC(=O)/C(=C\c2cc(C)n(C)c2C)C1=O	-31% (inactive)	–

SMILES	activity change, negative = inhibition	Potency
O=C(c1ccccc1[N+](=O)[O-])N1CCC2(CC1)OCCO2	-1.71% (inactive)	–
O=c1[nH]c(=O)n(CCc2ccc(F)cc2)c(O)c1/C=N/N1CCCCC1	-2.13% (inactive)	–
Cc1ccc(CN2CCCC(C(=O)c3ccc4c(c3)OCO4)C2)cc1C (stereo not given)	-14.9% (inactive)	–
Cc1cc(/C=C2/C(=O)NC(=O)N(Cc3ccco3)C2=O)c(C)n1-c1ccc(C(=O)O)cc1	–	56.2 µM (active)
CN(C)c1ccc(NC(=O)CN2C3CCCC2CC(NC(=O)c2ccccc2)C3)cc1 (stereo not given)	–	70.8 µM (active)
Cc1c(Oc2cc(NN3CCCCC3)c([N+](=O)[O-])cc2[N+](=O)[O-])cccc1[N+](=O)[O-]	0.574% (inactive)	–
O=C(Nc1ccc(Cl)cc1C(=O)c1ccccc1)c1cc(Cl)cc(Cl)c1	-6.39% (inactive)	–
CC1=CC(=Cc2sc3ccccc3[n+]2C)C=C(C)O1	-25.3% (inactive)	–
Cc1cc(N2C(=O)C3CCCN3C2c2ccc(Cl)c(Cl)c2)no1 (stereo not given)	8.95% (inactive)	–
O=C1NC(=O)N(c2ccccc2)C(=O)/C1=C/c1ccc([N+](=O)[O-])s1	–	35.5 µM (active)
C[C@]12CC[C@H](O)C[C@H]1CC[C@@H]1C2CC[C@]2(C)[C@@H](C3=CC(=O)OC3)[C@@H](O)C[C@]12O (stereo not given in full)	4.14% (inactive)	–
Cc1cccc(-n2c(O)c(C=NC34CN5CN(CN(C5)C3)C4)c(=O)[nH]c2=O)c1	-4.42% (inactive)	–
O=c1[nH]c(O)c(C=Nc2cc(F)cc(F)c2)c(=O)[nH]1	7.43% (inactive)	–
COC(=O)C1=C(c2ccc(F)cc2OCc2ccccc2)C[C@@H]2CC[C@H]1N2C(=O)NCc1ccc2[nH]ccc2c1	-12.4% (inactive)	–
COC(=O)C1=C(c2ccc(F)cc2F)C[C@@H]2CC[C@H]1N2C(=O)NC1CC1	11.4% (inactive)	–
Cc1cc(=O)oc2c(C)c(OCC(=O)N3CCN(Cc4ccc5c(c4)OCO5)CC3)ccc12	-18.4% [at 57.1 µM] (inactive)	–
CC(C)n1c(=O)c(C=Nc2ccc(Br)cc2)c(O)n(Cc2ccco2)c1=O	3.28% (inactive)	–
O=C1NC(=O)N(CCc2ccc(F)cc2)C(=O)/C1=C/C=C/c1ccccc1	7.59% (inactive)	–
Cc1nn(-c2ccccc2)c(C)c1NC(=O)COC(=O)Cc1ccccc1	-2.34% (inactive)	–
O=c1[nH]c(CN2CC=C(c3ccccc3)CC2)nc2scc(-c3cccs3)c12	-8.66% (inactive)	–
O=C(COC(=O)c1ccccc1)Nc1ccccc1Sc1ccccc1	92.9% (inactive)	–
COC(=O)C1=C(c2ccc(F)cc2OCc2ccccc2)C[C@@H]2CC[C@H]1N2C(=O)NCc1ccc(C(C)(C)C)cc1	-29.9% (inactive)	–
CCC(=NCc1ccco1)c1c(O)n(Cc2ccccc2)c(=O)[nH]c1=O	–	50.1 µM (active)
COCCNC(=O)CN1C2CCC1CC(O)(c1cccnc1)C2 (stereo not given)	-1.47% (inactive)	–
O=c1[nH]c(=O)n(CCc2ccccc2)c(O)c1/C=N/N1CCOCC1	1.1% (inactive)	–
